HCMV inh – qHTS Assay for inhibitors of the human cytomegalovirus (HCMV); HFF cells, HCMV-luciferase reporter, 72 h; active compounds read low; activity change, negative = inhibition, % at 57.5 µM; 410,000 tested, 4.5% active; AID 1259415, 2018; in the data active = activity change below about -60%; inconclusive = no clear call, values can overlap the other calls; inactive = above about -39%; also: % is scaled to controls: 0 for no effect and ±100 for the full control effect
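Human foreskin fibroblasts infected with luciferase-reporter HCMV at MOI 1 PFU/cell, compounds at two doses. Luciferase measured 72 h post infection; normalized to buffer-only basal and Salinomycin (10uM) controls.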
Shiga toxin inh – A qHTS for Small Molecule Inhibitors of Shiga Toxin. Vero cells, Shiga toxin protein synthesis inhibition reporter. inhibition, % at 38.7 µM. 290,000 tested, 9.2% active. AID 2315, 2010; in the data active = inhibition mostly above about 28%, no sharp cut-off; inactive = mostly below about 43%; also: 0% is about no effect
HCV inh – qHTS Assay for Inhibitors of Hepatitis C Virus (HCV); Huh7.5.1 HCVcc-Cre infection, luciferase reporter, 44 h; Potency, µM (top dose mostly 41.8 µM), for inactives: top-dose activity change, negative = inhibition, hits mostly inhibitors; 340,000 tested, 3.4% active; also: potency is read from the fitted curve at half-maximal effect; % is scaled to controls: 0 for no effect and ±100 for the full control effect
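Cells (1,000/well) were plated 4 h before compound, then infected with HCVcc-Cre virus (~0.5 moi). After 44 h further culture, infection was read as luciferase luminescence following a 15 min substrate incubation at room temperature.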
CHX counter – Cycloheximide Counterscreen for Small Molecule Inhibitors of Shiga Toxin; cell reporter, cycloheximide protein synthesis inhibition counterscreen; max response, %; 300,000 tested, 12% active; in the data active = max response mostly above about 13%, no sharp cut-off; inactive = mostly below about 14%; also: read at 38.3 µM for the half of the compounds with a filed dose; 0% is about no effect
Pf growth 48h – Primary qHTS for delayed death inhibitors of the malarial parasite plastid, 48 hour incubation. P. falciparum luciferase growth in erythrocytes, 48 h. Potency, µM (doses to about 28.7 µM), inactives show top-dose activity change, negative = inhibition, actives largely listed as inhibitors. 310,000 tested, 5.9% active. AID 504832, 2011; also: potency is read from the fitted curve at half-maximal effect; % is scaled to controls: 0 for no effect and ±100 for the full control effect
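Growth was read as firefly luciferase luminescence after a 48 h, 37 C, 5% CO2 exposure of compounds to reporter-bearing P. falciparum cultures (0.1% parasitemia, 2% hematocrit final) in Albumax-supplemented RPMI 1640.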
Pf growth 96h – Primary qHTS for delayed death inhibitors of the malarial parasite plastid, 96 hour incubation. AID 504834, 2011. Potency, µM (highest dose often 28.7 µM), inactives show at the top dose activity change, negative = inhibition, most hits filed as inhibitors. 320,000 tested, 6.9% active. P. falciparum luciferase reporter growth, 96 h; also: potency is read from the fitted curve at half-maximal effect; % is scaled to controls: 0 for no effect and ±100 for the full control effect
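P. falciparum expressing integrated firefly luciferase, in erythrocytes at 2% hematocrit, 0.05% parasitemia, incubated with compounds 96 h at 37 C, 5% CO2. Growth inhibition read as loss of luminescence; two-generation exposure targets delayed-death apicoplast inhibitors.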
* hit, by the source's call; ? = inconclusive; nt = no result given; + = active, no number; [ ] = dose if it differs, or a comment. In the library only some 21% were active in any assay of this set; here they are far more common. Unless noted, calls follow the shape of the dose curve; as a rule, active = well fitted inhibition curve with a large enough effect; inconclusive = small, poorly fitted or top-dose-only effect, or another doubt; inactive = no such curve, though single readings can be large or run the other way.

SMILES	HCMV inh	Shiga toxin inh	HCV inh	CHX counter	Pf growth 48h	Pf growth 96h
CCc1ccccc1NC(=O)Cn1c(=O)n(Cc2ccco2)c(=O)c2sc3ccccc3c21	12	nt	nt	nt	nt	nt
CCOC(=O)c1c(C)nc2sc3c(c2c1-c1ccc(OC)cc1)NC(c1ccc(OC)cc1)NC3=O (centres undefined)	-10	-15	-2%	-4	?	2.6µM*
Cc1ccc(NC(=O)c2sc3nc(-c4ccc(F)cc4)ccc3c2N)cc1F	6	nt	nt	nt	nt	nt
Cc1c(C(=O)N2CCOCC2)cc(C(C)(C)C)n1-c1ccccc1	-22	-14	-18%	1	9.3µM*	9.3µM*
CCOc1cc(/C=C/C(=O)c2ccc(O)cc2)ccc1OCC(=O)N(C)C	?	-4	?	0	?	?
COC(=O)c1cccnc1-n1c(=O)c2cccnc2n(Cc2cccc([N+](=O)[O-])c2)c1=O	-86*	-18	-4%	-1	-32%	27%
Cc1ccc(NC(=O)c2sccc2C)nc1	83	88*	16%	49*	204%	208%
Cc1cccc(Nc2ccc(S(=O)(=O)N3CCOCC3)cc2[N+](=O)[O-])c1	-2	nt	?	nt	-24%	?
CN1N=C(N)c2cn(C3OC(COP(=O)(O)O)C(O)C3O)c3ncnc1c23 (centres undefined)	-70*	nt	?	nt	nt	nt
C=C(C(=O)c1ccccc1)C(NC(C)(C)C)c1ccccc1 (centres undefined)	-98*	nt	3.5µM*	nt	nt	nt
O=C(Cn1cc(S(=O)(=O)Cc2cccc(Cl)c2)c2ccccc21)NCc1ccccc1Cl	0	nt	nt	nt	nt	nt
CCOC(=O)/C=c1\s/c(=C\c2c(OC)ccc3ccccc23)c(=O)n1CC(=O)NCC1CCCO1 (centres undefined)	-95*	-6	?	-2	?	nt
O=C1CCN(S(=O)(=O)c2ccccc2)CCN1CCOCc1cccc(F)c1	16	7	3%	-2	7%	-3%
O=C(Nc1ccc(Cl)c(S(=O)(=O)N2CCCCC2)c1)c1cccnc1	0	nt	14µM*	nt	12µM*	?
Cn1c(SCC(=O)N2CCCc3ccccc32)nnc1-c1c[nH]c2ccccc12	-12	-12	-6%	-2	13µM*	-12%
Cc1ccc2nc(C)cc(N/N=C/c3ccccc3O)c2c1	85	27*	-14%	22*	36%	-5%
COC(=O)c1ccc(CNC(=O)COC(=O)/C=C/c2ccc(OC)c(OC)c2)cc1	27	nt	-15%	nt	nt	nt
Cc1ccc(CNc2nc3ccc(Cl)cc3n3nnnc23)cc1	18	nt	nt	nt	nt	nt
CCO[C@@H]1OC(C(=O)N2CCN(Cc3ccc4c(c3)OCO4)CC2)=C[C@H](c2csc3ccccc23)[C@H]1CCCO	nt	-11	-12%[8.37 µM]	7	?	2.1µM*
O=c1cc[nH]c2ccc(Cl)cc12	16	-7	5%[8.37 µM]	-3	23%	1%
Cc1ccc(-c2cn(S(=O)(=O)c3cccc4nsnc34)nc2N)cc1	-30	-3	?	0	?	nt
COCCCNc1ccn2nc(-c3ccccc3)cc2n1	57	nt	nt	nt	nt	nt
CCOC(=O)c1c(C)[nH]c(C(=O)CSc2ccc(Cl)cc2)c1C	11	89*	?	22*	93%	nt
CCCCCC(=O)Nc1cccc(-c2nc3ncccc3o2)c1	5	2	?	18	?	nt
CCCSc1nnc2c(n1)OC(c1ccc(OCC(=O)O)cc1)Nc1ccccc1-2 (centres undefined)	136	nt	nt	nt	nt	nt
SMILES	HCMV inh	Shiga toxin inh	HCV inh	CHX counter	Pf growth 48h	Pf growth 96h
CCOC(=O)c1cnc(-n2nc(C)cc2C)nc1NC(C)c1ccccc1 (centres undefined)	-97*	9	?	-4	2.1µM*	?
O=C1C=C(c2cccc(Cl)c2O)C[C@@H](c2ccc(Cl)cc2)C1	4	nt	?	nt	2.9µM*	1.5µM*
COC(=O)C1=C(C)OC(N)=C(C#N)C1c1cccnc1 (centres undefined)	-14	-7	-4%	1	-14%	nt
CCOC(=O)C1(CC2CC2)CCN(Cc2cn[nH]c2-c2ccccc2)CC1	-28	-10	2%	-2	-11%	?
CCOC(=O)CN1C(=O)/C(=C/c2ccc(Cl)cc2)Oc2ccccc21	-37	-11	13%	-3	5%	?
O=C(c1ccccc1F)N1CCN(S(=O)(=O)c2ccc3c(c2)OCCO3)CC1	13	-10	-23%	-3	nt	9.3µM*
O=C(N/N=C/c1cc2c(cc1Br)OCO2)c1cccnc1	?	31	-5%	14	0%	-19%
Cc1nnc(SCc2nnc(-c3cccs3)o2)n1C	10	24	8%	11	28%	19%
C/C(=N\OCC(=O)NCC(F)(F)F)c1cc2ccccc2o1	-6	71*	-12%	53*	89%	56%
CCOC(=O)c1c(C)[nH]c(C(=O)N2CCN(C(=O)OCC)CC2)c1C	-12	-15	-1%	-3	16%	19%
Cc1cccc(C)c1-n1nnnc1C(C1CC1)N1C(=O)C(=O)c2ccccc21 (centres undefined)	-4	nt	nt	nt	nt	nt
O=C(CCl)NCCNC(=O)c1cc(OCC(F)(F)F)ccc1OCC(F)(F)F	-78*	-6	22µM*	5	?	?
COc1ccccc1-c1cc(C(=O)N2CCOCC2)no1	47	89*	-16%	29*	97%	?
O=C(O)c1ccc(COc2ccc(/C=N/NC(=O)c3cccs3)cc2)cc1	3	113	12%	73	42%	91%
COC(=O)CSc1nnc(-c2ccco2)o1	29	-4	14%	-1	15%	6%
Clc1ccccc1OCc1nnc(-c2ccccc2Br)o1	83	120*	-8%	52*	40%	?
CCC(=O)OCC(=O)c1c(N)n(Cc2ccccc2)c(=O)n(C)c1=O	-19	-5	-24%	-2	?	8%
CN1CCN(c2ccc(NC(=O)c3ccc([N+](=O)[O-])o3)cc2Cl)CC1	-101*	55	22µM*	29*	?	4%
O=C(Nc1ccc(SC(F)F)cc1)c1cc(-c2ccc3c(c2)OCCO3)on1	-66*	nt	nt	nt	nt	nt

From PubChem BioAssay
